Data taken from the supplement of paper PMC13380429.

What was measured:
[1] = tested on: Vero E6 infected with SARS-CoV-2; assay: inhibition of SARS-CoV-2 cytopathic effect; higher = more antiviral protection, active = above 15; conditions: 48 h
[2] = tested on: Vero E6 infected with SARS-CoV-2; assay: morphology score (similarity to uninfected cells); higher = more like uninfected cells; conditions: 24 h
[3] = tested on: Vero E6 infected with SARS-CoV-2; assay: SARS-CoV-2 infection rate relative to infected DMSO; higher = more infection, active = 60 or less; conditions: 24 h

Compound	inhibition of SARS-CoV-2 cytopathic effect ([1]; 1 nM)	inhibition of SARS-CoV-2 cytopathic effect ([1]; 8.33 nM)	inhibition of SARS-CoV-2 cytopathic effect ([1]; 100 nM)	inhibition of SARS-CoV-2 cytopathic effect ([1]; 833.33 nM)	inhibition of SARS-CoV-2 cytopathic effect ([1]; 10000 nM)	morphology score [2]	SARS-CoV-2 infection rate [3]
C[N+](C)(CCOc1ccccc1)Cc1ccccc1 [bephenium-hydroxynaphthoate]	2.11% (inactive)	0.87% (inactive)	0.58% (inactive)	0.22% (inactive)	-0.72% (inactive)	–	–
O=C(O)c1ccc2[nH]cc(CCCCN3CC=C(c4ccccc4)CC3)c2c1 [carmoxirole]	1.76% (inactive)	1.65% (inactive)	-1.21% (inactive)	0.28% (inactive)	0.69% (inactive)	–	–
COc1ccc(/C=C\c2cc(OC)c(OC)c(OC)c2)cc1OP(=O)(O)O [fosbretabulin] (0.833333 µM)	–	–	–	–	–	0.0485	112% (inactive)
Cc1cc(C)c(N)c(C#Cc2cccc(F)c2)n1 (10 µM)	–	–	–	–	–	0.221	97.5% (inactive)
CCC(=O)OCC(=O)[C@@]1(OC(=O)CC)[C@@H](C)C[C@H]2[C@@H]3CCC4=CC(=O)C=C[C@]4(C)[C@@]3(Cl)[C@@H](O)C[C@@]21C [beclomethasone-dipropionate]	-9.44% (inactive)	-9.23% (inactive)	-11.4% (inactive)	-9.54% (inactive)	-6.97% (inactive)	–	–
C=CCN1CC[C@]23c4c5ccc(O)c4O[C@H]2[C@@H](OCCOCCOCCOCCOCCOCCOCCOC)CC[C@@]3(O)[C@H]1C5 [naloxegol] (10 µM)	–	–	–	–	–	0.25	92% (inactive)
Nc1ccc(S(=O)(=O)Nc2nccs2)cc1 [sulfathiazole]	1.78% (inactive)	2.25% (inactive)	0.28% (inactive)	1.1% (inactive)	-0.08% (inactive)	–	–
CCn1c(=O)c2c(nc(/C=C/c3ccc(OC)c(OC)c3)n2C)n(CC)c1=O [istradefylline] (10 µM)	–	–	–	–	–	0.157	108% (inactive)
CCNCCCNCCCCNCCCNCC	-0.97% (inactive)	1.01% (inactive)	3.25% (inactive)	3.4% (inactive)	11.4% (inactive)	–	–
COc1ccc2c(c1)C(=O)N(CCc1ccc(S(=O)(=O)NC(=O)NC3CCCCC3)cc1)C(=O)C2(C)C [gliquidone]	-1.78% (inactive)	2.65% (inactive)	2.68% (inactive)	-0.14% (inactive)	-0.29% (inactive)	–	–
CCC1=C(C)CN(C(=O)NCCc2ccc(S(=O)(=O)NC(=O)N[C@H]3CC[C@H](C)CC3)cc2)C1=O [glimepiride]	-3.26% (inactive)	-2.65% (inactive)	-2.4% (inactive)	–	–	–	–
N[C@H]1CCN(O)C1=O (10 µM)	–	–	–	–	–	0.0281	99.2% (inactive)
CCOC(=O)[C@H](CCc1ccccc1)N[C@H]1CCc2ccccc2N(CC(=O)O)C1=O [benazepril] (10 µM)	–	–	–	–	–	0.413	90.5% (inactive)
Sc1nc2ccccc2s1 [benzo[d]thiazole-2(3H)-thione]	-1.3% (inactive)	0.55% (inactive)	-0.47% (inactive)	–	–	–	–
O=C1O[C@H]([C@@H](O)CO)C([O-])=C1O.[Na+] [sodium-ascorbate] (10 µM)	–	–	–	–	–	0.159	95.5% (inactive)
CCCNC(=O)N1N=C(c2ccc(N)cc2)c2cc3c(cc2C1C)OCO3 (configuration not stated)	-4.65% (inactive)	-0.41% (inactive)	1.6% (inactive)	0.9% (inactive)	4.48% (inactive)	–	–
COc1ccc2c(c1)CN(C)CC2c1ccc(Cl)c(Cl)c1 (configuration not stated) [diclofensine]	3.38% (inactive)	2.5% (inactive)	-1.16% (inactive)	3.57% (inactive)	1.83% (inactive)	–	–
C/C(=C\C(=O)OCCCCCCCCC(=O)O)C[C@@H]1OC[C@H](C[C@@H]2O[C@H]2[C@@H](C)[C@H](C)O)[C@@H](O)[C@H]1O [mupirocin]	-1.43% (inactive)	-0.61% (inactive)	0.52% (inactive)	2.09% (inactive)	1.36% (inactive)	–	–
CCc1cc(C(C)=O)c(O)cc1OCCCCCC(C)(C)c1nn[nH]n1	-2.28% (inactive)	0.23% (inactive)	0.43% (inactive)	–	–	–	–
C=C(CC)C(=O)c1ccc(OCC(=O)O)c(Cl)c1Cl [etacrynic-acid] (10 µM)	–	–	–	–	–	-0.0164	98.5% (inactive)
CC(C)(C)NCC(O)COc1cccc2[nH]c(C#N)cc12 (configuration not stated) [cyanopindolol] (10 µM)	–	–	–	–	–	-0.0665	107% (inactive)
N[C@@H](Cn1ccc(=O)n(Cc2ccccc2C(=O)O)c1=O)C(=O)O	1.86% (inactive)	3.68% (inactive)	-0.19% (inactive)	1.26% (inactive)	-0.16% (inactive)	–	–
COc1cc2c(cc1OC)[C@H](C)NCC2 [Isoquinoline,-6,7-dimethoxy-1-methyl-1,2,3,4-tetrahydro,]	-4.15% (inactive)	-1.29% (inactive)	-0.88% (inactive)	-1.82% (inactive)	-2.99% (inactive)	–	–
O=C(O)C(=O)O.[NH-][C@@H]1CCCC[C@H]1[NH-].[Pt+2] [oxaliplatin]	1.5% (inactive)	1.96% (inactive)	10.3% (inactive)	-2.36% (inactive)	1% (inactive)	–	–
